According to PubChem BioAssay (NCATS):
Inconclusive results are not listed. The source made the active and inactive calls. Unless noted, the call rests on the fitted dose curve. Square brackets hold non-standard residues; d marks the D form. Peptide text beside a SMILES is read from it. * marks the point of attachment. Sta = CC(C)C[C@H](N)[C@@H](O)CC(=O)O; Isovaleryl = CC(C)CC(=O)*

Tests used:
[1] = qHTS for Inhibitors of the Functional Ribonucleoprotein Complex (vRNP) of Lassa (LASV) Arenavirus: LASV Primary Screen - GLuc reporter signal (AID 1347082; calls by dose curve; tested in HEK293 reporter line; further: nearly all actives have a fitted effect of over 60% in size)
[2] = qHTS for Inhibitors of the Functional Ribonucleoprotein Complex (vRNP) of Lassa (LASV) Arenavirus: Viability assay - alamar blue signal for LASV Primary Screen (AID 1347083; calls by dose curve; tested in HEK293 reporter line; further: nearly all actives have a fitted effect of over 80% in size)
[3] = qHTS for Inhibitors of the Functional Ribonucleoprotein Complex (vRNP) of Lymphocytic Choriomeningitis Arenaviruses (LCMV): Viability assay - alamar blue signal for LCMV Primary Screen (AID 1347085; calls by dose curve; tested in HEK293 reporter line; further: nearly all actives have a fitted effect of over 80% in size)
[4] = target: Nucleoprotein (Lymphocytic choriomeningitis virus (strain Armstrong)) (UniProt P09992); experiment: qHTS for Inhibitors of the Functional Ribonucleoprotein Complex (vRNP) of Lymphocytic Choriomeningitis Arenaviruses (LCMV): LCMV Primary Screen - GLuc reporter signal (AID 1347086); further: nearly all actives have a fitted effect of over 70% in size

Measured: Potency
Further: series mostly up to about 57 µM.

Sequence of Nucleoprotein (Lymphocytic choriomeningitis virus (strain Armstrong)) (P09992 whole entry, looked up): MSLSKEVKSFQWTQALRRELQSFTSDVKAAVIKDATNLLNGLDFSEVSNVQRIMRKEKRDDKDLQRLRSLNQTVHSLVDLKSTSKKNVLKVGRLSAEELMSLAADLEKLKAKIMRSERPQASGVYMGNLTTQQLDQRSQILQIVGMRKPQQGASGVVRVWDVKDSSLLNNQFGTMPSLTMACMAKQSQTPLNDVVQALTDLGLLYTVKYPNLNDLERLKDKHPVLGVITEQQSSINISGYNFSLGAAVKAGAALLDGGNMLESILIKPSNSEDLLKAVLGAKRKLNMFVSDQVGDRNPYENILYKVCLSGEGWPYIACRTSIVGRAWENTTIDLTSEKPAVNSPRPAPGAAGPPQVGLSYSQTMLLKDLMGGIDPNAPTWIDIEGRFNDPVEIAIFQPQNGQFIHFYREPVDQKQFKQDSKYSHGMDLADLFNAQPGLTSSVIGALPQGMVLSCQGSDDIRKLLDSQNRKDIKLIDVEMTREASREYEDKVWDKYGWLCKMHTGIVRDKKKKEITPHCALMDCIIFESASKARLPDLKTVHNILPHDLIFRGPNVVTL

O=S1(=O)OC(c2ccc(O)cc2)(c2ccc(O)cc2)c2ccccc21
inactive: all assays above

NCCc1cnc[nH]1
inactive: all assays above

CC(O)COc1ccccc1 (stereo not given)
inactive: all assays above

Cn1cnc2c1c(=O)[nH]c(=O)n2C
inactive: all assays above

C[N+]1(CC2COC(c3ccccc3)(c3ccccc3)O2)CCCCC1 (stereo not given)
inactive: all assays above

C/C=C/c1ccc(OC)cc1
inactive: all assays above

Cc1nc2sccn2c(=O)c1CCN1CCC(=C(c2ccc(F)cc2)c2ccc(F)cc2)CC1
inactive: all assays above

CC(Oc1c(Cl)cccc1Cl)C1=NCCN1 (stereo not given)
inactive: all assays above

NCc1ccccc1Sc1ccccc1CO
inactive: all assays above

C=CCCCCCCCCC(=O)O
inactive: all assays above

O=C(NC1CCN(CCc2c[nH]c3ccccc23)CC1)c1ccccc1
inactive: all assays above

Oc1ccc(C(O)CNCCCCCCNCC(O)c2ccc(O)c(O)c2)cc1O (stereo not given)
inactive: all assays above

CCOc1ccccc1O[C@H](c1ccccc1)[C@H]1CNCCO1
inactive: all assays above

CCN(CC)CCOC(=O)C(c1ccccc1)C1CCCCC1 (stereo not given)
inactive: all assays above

CC(C)C[C@@H](N)C(=O)O
inactive: all assays above

NCC1CCC(C(=O)Oc2ccc(CCC(=O)O)cc2)CC1 (stereo not given)
inactive: all assays above

CCN(CC)CCNC(=O)c1cc(Br)c(N)cc1OC
inactive: all assays above

CC(=O)O[C@H]1CC[C@@]2(C)C(=CC[C@@H]3[C@@H]2CC[C@]2(C)C(C(C)=O)=CC[C@@H]32)C1
inactive: all assays above

O=C(CCCCCCCCC#CI)Oc1ccccc1
inactive: all assays above

CC(C)CCCC(C)N (stereo not given)
inactive: all assays above

CCOC(=O)C1=C[C@]2(CC)CCCN3CCc4c(n1c1ccccc41)[C@@H]32
inactive: all assays above

CCOC(=O)C(C#N)=C(c1ccccc1)c1ccccc1
inactive: all assays above

CC(=O)OCC(=O)Nc1cc(C#N)cc(NC(=O)COC(C)=O)c1Cl
inactive: all assays above

CCn1ccnc1CC1COc2ccccc2O1 (stereo not given)
inactive: all assays above

CCOC(=O)NNc1nncc2ccccc12
inactive: all assays above

Oc1cc(O)c2c(c1)O[C@H](c1ccc(O)c(O)c1)[C@H](O)C2
inactive: all assays above

CC(=O)[C@@]1(O)CC[C@H]2[C@@H]3CCC4=CC(=O)CC[C@]4(C)[C@H]3CC[C@@]21C
inactive: all assays above

Cc1ccc(C(=O)Nc2ccc(S(=O)(=O)O)c3cc(S(=O)(=O)O)cc(S(=O)(=O)O)c23)cc1NC(=O)c1cccc(NC(=O)Nc2cccc(C(=O)Nc3cc(C(=O)Nc4ccc(S(=O)(=O)O)c5cc(S(=O)(=O)O)cc(S(=O)(=O)O)c45)ccc3C)c2)c1
inactive: all assays above

CCCn1cnc2c1c(=O)n(CCCCC(C)=O)c(=O)n2C
inactive: all assays above

O=C(CCCN1CCN(c2ccccn2)CC1)c1ccc(F)cc1
inactive: all assays above

CN(C)[C@@H]1C(=O)C(C(=O)NCN2CCCC2)=C(O)[C@@]2(O)C(=O)C3=C(O)c4c(O)cccc4[C@@](C)(O)C3C[C@@H]12 (stereo not given in full)
inactive: all assays above

CCCCC1(COC(=O)CCC(=O)O)C(=O)N(c2ccccc2)N(c2ccccc2)C1=O
inactive: all assays above

CC(N)C(=O)OC(C)(C)Cc1ccc(Cl)cc1 (stereo not given)
inactive: all assays above

NS(=O)(=O)c1cc2c(cc1Cl)NC(CSCc1ccccc1)=NS2(=O)=O
inactive: all assays above

Cc1c(F)cc2c(=O)c(C(=O)O)cn3c2c1CCC3C (stereo not given)
inactive: all assays above

COC(=O)[C@@H](N)Cc1ccc(O)c(O)c1
inactive: all assays above

O=C(Oc1cccc2cccnc12)c1ccccc1
inactive: all assays above

CCCCCCCCOc1ccccc1C(=O)Nc1ccc(C(=O)OCC[N+](C)(CC)CC)cc1
inactive: all assays above

CC1(C)CO[C@@H](CC(=O)O)CN1
inactive: all assays above

C#C[C@]1(O)CC[C@H]2[C@@H]3CCc4cc(OC)ccc4[C@H]3CC[C@@]21C
inactive: all assays above

CCC(=O)c1ccc(O)cc1
inactive: all assays above

C[C@@H]1C[C@H]2[C@@H]3CCC4=CC(=O)C=C[C@]4(C)[C@@]3(F)[C@@H](O)C[C@]2(C)[C@H]1C(=O)CO
inactive: all assays above

Cc1ccc(N(CC2=NCCN2)c2cccc(O)c2)cc1
inactive: all assays above

CC1(C)OC(=O)Nc2ccc(Br)cc21
inactive: all assays above

CCN(CC)CCSC(=O)C(c1ccccc1)c1ccccc1
inactive: all assays above

O=C(CCCN1CCC(O)(c2cccc(C(F)(F)F)c2)CC1)c1ccc(F)cc1
inactive: all assays above

Cn1c(=O)c2c(ncn2C)n(C)c1=O
inactive: all assays above

CC(NC(CCc1ccccc1)C(=O)O)C(=O)N1C(=O)N(C)CC1C(=O)O (stereo not given)
inactive: all assays above

Cn1cc(C(=O)[C@@H]2CCc3nc[nH]c3C2)c2ccccc21
inactive: all assays above

CSc1ccc(C(=O)c2[nH]c(=O)[nH]c2C)cc1
inactive: all assays above

CC(C)CC(=O)N[C@H](C(=O)N[C@H](C(=O)N[C@@H](CC(C)C)[C@@H](O)CC(=O)N[C@@H](C)C(=O)N[C@@H](CC(C)C)[C@@H](O)CC(=O)O)C(C)C)C(C)C (Isovaleryl-VV[Sta]A[Sta]-OH)
inactive: all assays above

NS(=O)(=O)c1cc2c(cc1Cl)NCNS2(=O)=O
inactive: all assays above

N=C(N)c1ccc2cc(OC(=O)c3ccc(N=C(N)N)cc3)ccc2c1
inactive: all assays above

CN1CCOC(c2ccccc2)c2ccccc2C1 (stereo not given)
inactive: all assays above

CC(=O)OCC(=O)[C@@]12N=C(C)O[C@@H]1C[C@H]1[C@@H]3CCC4=CC(=O)C=C[C@]4(C)[C@H]3[C@@H](O)C[C@@]12C
inactive: all assays above

C[C@]12CCC(=O)C=C1CC[C@@H]1[C@@H]2[C@@H](O)C[C@@]2(C)[C@H]1CC[C@]2(O)C(=O)CO
inactive: all assays above

CCCCCCCCCCCC[N+](C)(C)Cc1ccccc1
inactive: all assays above

CN(C(=O)c1c(O)c2ccccc2n(C)c1=O)c1ccccc1
inactive: all assays above

CCC(=O)Oc1ccc2c(c1)CC[C@@H]1[C@@H]2CC[C@@]2(C)[C@H]1C[C@@H](OC(=O)CC)[C@@H]2OC(=O)CC
inactive: all assays above

CC1(C)S[C@@H]2[C@H](N=CN3CCCCCC3)C(=O)N2[C@H]1C(=O)O
inactive: all assays above
